# Bioassay records: PubChem BioAssay, National Center for Advancing Translational Sciences (NCATS)
# In the library only some 3.6% were active in any assay of this set; here they are far more common.
# Rango dissoc inh – inhibitors of RanGTP-induced Rango-importin beta complex dissociation; O95149+P62826; Biochemical FRET Rango-importin beta, RanGTP-induced dissociation; Potency, µM (titrated, usually from 46.1 µM), for inactives: top-dose activity change, negative = inhibition; hit rate 0.071% among 340,000; AID 540253; calls by dose curve; note: potency is the fitted concentration of half-maximal effect; % of control where 0% means no effect; nearly all actives have a fitted effect of over 45% in size
#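 Recombinant Rango FRET biosensor (EYFP–snurportin 1 IBB–cerulean CFP10) at 0.1 uM premixed with 0.25 uM importin beta in PBS, 1 mM DTT, 0.02% Tween-20, 0.1% BSA. Compound added 5 min; RanGTP-RCC1 (0.6 uM Ran, 2 mM GTP, 0.2 uM RCC1) then triggers release, read at 45 min.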
# PLK1 PBD block – inhibitors of human PLK1 polo-box domain binding. P53350. Plk1 PBD binding of FITC phosphopeptide, fluorescence polarization. Potency, µM, inactives show max response, negative = inhibition, usual class: inhibitors. hit rate 2.8% among 360,000; note: potency is the fitted concentration of half-maximal effect; series mostly up to about 57 µM; % is set by controls: 0 for no effect and ±100 for the full control effect; nearly all actives have a fitted effect of over 65% in size
# Target sequence (P53350 whole entry, looked up, the tested form may be a part): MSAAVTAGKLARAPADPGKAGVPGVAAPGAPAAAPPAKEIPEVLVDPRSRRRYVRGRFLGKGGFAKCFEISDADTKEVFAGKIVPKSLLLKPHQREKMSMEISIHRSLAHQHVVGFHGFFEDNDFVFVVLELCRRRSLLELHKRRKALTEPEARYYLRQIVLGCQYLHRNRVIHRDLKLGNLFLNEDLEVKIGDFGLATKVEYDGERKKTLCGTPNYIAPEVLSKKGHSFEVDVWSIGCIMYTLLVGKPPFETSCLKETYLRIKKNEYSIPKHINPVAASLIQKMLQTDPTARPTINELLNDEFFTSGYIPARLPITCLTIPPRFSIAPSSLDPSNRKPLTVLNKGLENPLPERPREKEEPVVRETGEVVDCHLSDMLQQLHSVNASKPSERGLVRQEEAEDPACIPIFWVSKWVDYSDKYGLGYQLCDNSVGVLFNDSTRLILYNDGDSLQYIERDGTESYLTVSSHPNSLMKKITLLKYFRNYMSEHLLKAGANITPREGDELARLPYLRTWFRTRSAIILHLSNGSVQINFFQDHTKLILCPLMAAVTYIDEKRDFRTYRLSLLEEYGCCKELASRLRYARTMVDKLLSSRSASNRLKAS
# VDR inh – blocks the human vitamin D receptor. VDR-SRC2-3 peptide fluorescence polarization, 2 h. Potency, µM, for the others: max response, negative = inhibition, usual class: inhibitors. hit rate 0.93% among 400,000; note: potency is the fitted concentration of half-maximal effect; % is set by controls: 0 for no effect and ±100 for the full control effect
#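 Two reagent solutions held at 4 deg C in the dark were dispensed, compounds pinned at 23 nl, and the mixture incubated 2 h at room temperature. Read-out: fluorescence polarization of VDR–SRC2-3 peptide binding.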
# PI5P4K alpha inh – PI5P4K alpha (human) kinase inhibition. max response, %. PI5P4Kalpha enzyme, ADP-Glo luminescence, 60 min; active compounds read low. hit rate 1.2% among 330,000. P48426; active = max response of -50% or lower; inconclusive = between -30% and -50%; inactive = -30% or higher; note: value at the top dose of about 77 µM; % is set by controls: 0 for no effect and ±100 for the full control effect
#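 Enzyme plus substrate dispensed, test compounds pinned in, then ATP (5 microM final) added. After 60 min at RT, ADP-Glo reagent 1 for 45 min and reagent 2 for 30 min preceded luminescence imaging.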
# Rango complex inh – prevents formation of the Rango-importin beta complex; Potency, µM (doses to about 92.2 µM), for inactives: top-dose inhibition of complex formation; Rango CFP/YFP FRET sensor + importin beta, 45 min; hit rate 0.031% among 340,000; Q14974; calls by dose curve;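 note: potency is the fitted concentration of half-maximal effect; 0% = DMSO wells and 100% = buffer wells lacking importin beta; nearly all actives have a fitted effect of over 15% in size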
#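 FRET biosensor (snurportin 1 IBB flanked by EYFP and cerulean), 50 nM, with compound 5 min, then 0.125 microM importin beta in PBS, 1 mM DTT, 0.02% Tween-20, 0.1% BSA. CFP/YFP ratio read after 45 min at room temperature; pre-read flags interference.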
# GCN5L2 inh – blocks human GCN5L2 histone acetyltransferase; Q92830; AID 504327; GCN5L2 HAT assay, ThioGlo1 CoA-SH fluorescence; hit rate 0.21% among 390,000; Potency, µM (top dose mostly 58.9 µM), for the others: at the top dose activity change, negative = inhibition, hits mostly inhibitors; note: potency is the fitted concentration of half-maximal effect; % is set by controls: 0 for no effect and ±100 for the full control effect
#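 ThioGlo1-coupled HAT assay: 20nM GCN5L2, 70uM acetyl-CoA, 75uM H3(1-25) peptide, pH 7.5. Fluorescence read at 340/540nm at start and after 20 min at room temperature.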
# An asterisk follows results filed as active; ? = inconclusive; · = not tested or not shown. Unless noted, calls come from the whole dose curve; as a rule, active = well fitted curve in the direction sought with a large enough effect; inconclusive = small, poorly fitted or top-dose-only effect, or another doubt; inactive = no such curve, though single readings can be large; an effect the other way counts as inactive or inconclusive.
SMILES,Rango dissoc inh,PLK1 PBD block,VDR inh,PI5P4K alpha inh,Rango complex inh,GCN5L2 inh
CCN(CC)CCSC(=O)C(c1ccccc1)c1ccccc1,·,·,25.1µM*,·,·,?
CCc1sc(-c2cc3ccccc3oc2=O)nc1-c1ccc(C)cc1,·,·,-18.9%,·,·,·
CCOC(=O)c1cc(CC)sc1NC(=O)c1ccc2c(c1)OCCO2,16.4%,21.2µM*,-18.4%,0.8,-6.7%,-5.9%
COc1cc(/C=C2/S/C(=N/S(=O)(=O)Cc3ccccc3)NC2=O)c([N+](=O)[O-])cc1OC,-9.1%,23.8µM*,-12.7%,?,?,-20.3%
Cn1cc(Br)c(C(=O)n2cc(Br)cn2)n1,-6.4%,16.8µM*,?,-19.6,-1.5%,1.0%
O=C(Nc1ccc2oc(-c3cccnc3)nc2c1)c1ccc(-c2cccc(OC(F)(F)F)c2)o1,·,·,-20.3%,·,·,-4.8%
O=C(NC1CCCC1)C(=O)N(Cc1cccnc1)C(C(=O)NC1CCCC1)c1ccco1 (stereo not drawn),-10.2%,2.8%,11.6%,-4.8,-0.7%,0.7%
CN(CC(=O)Nc1c(Cl)cccc1Cl)C(=O)c1cccc(S(=O)(=O)NCc2ccccc2)c1,0.0%,0.2%,-8.0%,-4.8,0.0%,-0.7%
CN1CCN(C(=O)c2ccc(S(=O)(=O)c3ccc(Br)cc3)cc2)CC1,-4.4%,-18.4%,-5.9%,2.2,2.9%,-9.2%
COc1ccc(NS(=O)(=O)c2cc(NC(=O)c3ccncc3)ccc2N2CCOCC2)cc1,22.2%,-22.7%,-13.5%,1.4,6.2%,-2.9%
CCOC(=O)c1cc(-c2ccccc2)n(CCC(=O)Nc2ccc(Cl)c(C(F)(F)F)c2)c1C,·,·,-1.0%,·,·,-13.1%
CN(C)c1ncc(C2=C(Cl)C(=O)C(N3CCCC3)=C(Cl)C2=O)s1,-3.7%,7.52µM*,28.2µM*,·,2.0%,·
Cc1nc2ccccc2c(=O)n1/N=C/c1ccc(O)c(O)c1O,0.1%,10.6µM*,-5.0%,-86.1*,-3.9%,-20.5%
Cc1noc(NS(=O)(=O)c2cccc3c(N(C)C)cccc23)c1C,·,·,25.1µM*,·,·,?
COc1cccc(CN2C(=O)c3ccccc3Sc3ccc(C(=O)NCc4ccccc4)cc32)c1,·,·,-17.8%,·,·,-4.0%
CC(=O)c1cc(NC(=O)c2ccccc2)c(=O)oc1C,0.0%,?,-4.5%,-3.0,-0.1%,-6.7%
COC(=O)c1c(-c2cccs2)csc1NC(=O)c1cc(OC)c(OC)c(OC)c1,·,·,?,·,·,25.1µM*
O=c1c2oc3ccccc3c2n(Cc2ccccc2Cl)c(=O)n1Cc1ccc2c(c1)OCO2,·,·,-3.0%,·,·,-3.8%
c1ccc2[nH]c(NCCCc3cnc[nH]3)nc2c1,·,·,0.5%,·,·,54.4%
Cc1ccc(N2CC(C(=O)NCCS(=O)(=O)N3CCN(c4ccccc4F)CC3)CC2=O)cc1 (stereo not drawn),-6.8%,10.6µM*,?,?,2.8%,-4.2%
CC(=O)c1ccc(N2CCN(C(=O)NCc3noc4ccc(C)cc34)CC2)cc1,·,·,12.5%,·,·,-3.4%
CC(=O)Nc1ccc(NC(=O)CC2Nc3cccc4cccc(c34)NC2=O)cc1 (stereo not drawn),1.8%,-10.3%,20.0%,?,-0.9%,18.2%
CO[C@H]1/C=C/O[C@@]2(C)Oc3c(C)c(O)c4c(O)c(c(/C=N\N5CCN(C6CCCC6)CC5)c(O)c4c3C2=O)NC(=O)/C(C)=C\C=C\[C@H](C)[C@H](O)[C@@H](C)[C@@H](O)[C@@H](C)[C@H](OC(C)=O)[C@@H]1C,·,·,11.2µM*,·,·,-26.5%
CCN(CC)S(=O)(=O)c1cccc(-c2nnc(SCC(=O)NC)n2N)c1,-18.5%,-5.1%,-0.1%,0.3,-1.7%,-4.1%
CCOc1ccc(CNC(=O)CCCn2c(=O)c3cccn3c3ccc(F)cc32)cc1,·,·,4.6%,·,·,-5.5%
SMILES,Rango dissoc inh,PLK1 PBD block,VDR inh,PI5P4K alpha inh,Rango complex inh,GCN5L2 inh
C[C@@H]1CC2C3CCC4=CC(=O)C=CC4(C)[C@@]3(F)[C@@H](O)CC2(C)[C@@]1(O)C(=O)CO (stereo partly drawn),·,·,-1.0%,·,·,0.0%
COc1ccc(Br)c2c1-c1nc(NC(=O)c3cccc(C)c3)sc1C2,·,·,?,·,·,-10.3%
COCCNC(=O)CSc1ncnc2sc(-c3ccccc3)cc12,-6.5%,?,-10.5%,-0.8,2.5%,-5.2%
COc1cccc(/C=N/NC(=O)CC(=O)NCCc2ccc(OC)c(OC)c2)c1,13.9%,26.7µM*,-14.3%,·,2.1%,-22.1%
CC[C@H](C)[C@H](NC(=O)[C@H](Cc1ccc(O)cc1)NC(=O)[C@H](Cc1cnc[nH]1)NC(=O)[C@H](CCCNC(=N)N)NC(=O)[C@H](CC(C)C)NC(=O)[C@H](C)NC(=O)[C@H](CO)NC(=O)[C@H](Cc1ccc(O)cc1)NC(=O)[C@H](Cc1ccc(O)cc1)NC(=O)[C@H](CCCNC(=N)N)NC(=O)[C@H](C)NC(=O)[C@H](CC(C)C)NC(=O)[C@H](CC(=O)O)NC(=O)[C@H](CCC(=O)O)NC(=O)[C@H](C)NC(=O)[C@@H]1CCCN1C(=O)[C@H](C)NC(=O)[C@H](CC(=O)O)NC(=O)[C@H](CCC(=O)O)NC(=O)CNC(=O)[C@@H]1CCCN1C(=O)[C@H](CC(N)=O)NC(=O)[C@H](CC(=O)O)NC(=O)[C@@H]1CCCN1C(=O)[C@H](CCCCN)NC(=O)[C@H](CO)NC(=O)[C@@H]1CCCN1C(=O)[C@@H](N)Cc1ccc(O)cc1)C(=O)N[C@@H](CC(N)=O)C(=O)N[C@@H](CC(C)C)C(=O)N[C@H](C(=O)N[C@H](C(=O)N[C@@H](CCCNC(=N)N)C(=O)N[C@@H](CCC(N)=O)C(=O)N[C@@H](CCCNC(=N)N)C(=O)N[C@@H](Cc1ccc(O)cc1)C(N)=O)[C@@H](C)O)[C@@H](C)CC,·,·,3.0%,·,·,2.1%
Cc1cc(Cn2nnnc2-c2ccncc2)cc(C)c1O,-10.0%,37.7µM*,4.4%,4.2,4.7%,-12.2%
